# Assay outcomes from PubChem BioAssay.
# Many of the other results were omitted from the sample, so hits are more common in it than they were.
# Pf Dd2 inh = inhibitors of Plasmodium falciparum Dd2 growth; P. falciparum Dd2 growth, SYBR Green, 72 h; hit rate 4.3% among 120,000; AID 1347417; Potency, µM (doses to about 28.9 µM), for the others: at the highest dose activity, negative = inhibition, actives largely listed as inhibitors; active = well fitted inhibition curve with a large enough effect;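 also: plate controls were DMSO vehicle for no effect and reference drug for full effect; nearly all actives have a fitted effect of over 65% in size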
#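 Readout: SYBR Green fluorescence, 485 nm excitation, 535 nm emission, after ~16 h lysis at 37C. Before that, Dd2-infected red cells (2.5% hematocrit) grew 72 h with compound, 29 uM top final concentration.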
# Starred values were filed as active, the others as inactive; i = inactive; [ ] = dose if it differs, or a comment. Potency is read from the fitted curve at half-maximal effect.
SMILES,Pf Dd2 inh
Cc1ccc(Cl)cc1NC(=O)c1sc2nc(C)c(C)c(C)c2c1N,8%
CCC(CC)C(=O)NC[C@@H]1C=C(C)[C@H](Cc2nc3ccc(F)cc3[nH]2)C[C@H]1C(C)C,i
Cc1ccc(S(=O)(=O)Nc2ccc(C)n(CC(=O)NCc3ccccc3)c2=O)cc1,6%
CN(Cc1ccccn1)C(C(=O)O)c1cnn(Cc2ccccc2)c1 (stereo not given),9%
COc1ccc2nc3n(c2c1)[C@@H](CNC(=O)c1ccc(F)cc1)COC3,i
CCC(=O)N1CCN(C2CCN(CCOC)C2=O)CC1 (stereo not given),-6%
O=C(c1ncn[nH]1)N1CCc2ccc(S(=O)(=O)NCC3CCCO3)cc2C1 (stereo not given),17%
COc1ccc(-n2c(C(C)NC(=O)OCc3ccccc3)nc3cccnc32)cc1 (stereo not given),-8%
Cc1ccccc1-c1nc2cnccn2c1NCCC(=O)N1CCC(C)CC1,i
C[S+](=O)([O-])N1CCC2(CC1)CC(Cc1ccccc1)=NO2,17%
O=C1NCCN1C1CCN(Cc2ccccc2)CC1,-4%[44.1 µM]
Cn1nnnc1SCCCNCc1cc(Cl)ccc1OCc1ccccc1,7.9µM*
O=C(Nc1cccc(C(F)(F)F)c1)c1cc2ccc3cccnc3c2[nH]1,30%
COc1ccc(C2Cn3nnc(C(=O)NC4CCCCCCC4)c3CO2)cc1 (stereo not given),8.9µM*
CCOc1ccc(CCNC(=O)c2nn(-c3ccc(OC)c(Cl)c3)c(=O)c3c2c2ccccc2n3C)cc1OCC,2.8µM*
COc1cccc(CN2CCCCCCNC(=O)CC2c2ccccc2)c1OC (stereo not given),7.9µM*
COc1ccccc1N1CCN([C@H]2[C@@H]3OC[C@@H](O3)[C@@H](NCc3ccc(N(C)C)cc3)[C@@H]2O)CC1,-3%
O=C(NCc1ccccc1F)c1ccc2c(c1)CN(C1CCSCC1)CCO2,i
CCc1nc2c(c(-c3ccc(O)cc3)n1)CN(Cc1ccc(F)cc1)CC2,-7%
O=C(O)Cn1ccc2cc(OCCc3cccc(-c4ccc(F)cc4)c3)cnc21,-23%[44.1 µM]
COCc1nc(C2CCCN(C(=O)Cc3ccc(OC)cc3)C2)no1 (stereo not given),61%
COc1ccc(-c2nnc([C@H]3CCN(S(=O)(=O)Cc4ccccc4)C3)o2)cc1,10µM*
COc1ccc(CCC(=O)N2CCC(c3nc(C4CCOCC4)no3)CC2)cc1,-8%
FC(F)(F)c1ccc2nc([C@H]3CCN(Cc4ncc[nH]4)C3)[nH]c2c1,i
O=C(NC1CC1)C1CCc2nnc(-c3cccc(C(F)(F)F)c3)n21 (stereo not given),16%
SMILES,Pf Dd2 inh
NC(=O)CN1C(=O)CO[C@H]2CN(CC3CCCCC3)C[C@H]21,-16%[44.1 µM]
CC(C)NC(=O)c1ccc(Cn2ccn3nc4c(c3c2=O)CCCC4)cc1,-4%
O=C([C@H]1C[C@H](Oc2cccnc2)CN1C(=O)c1ccccc1)N1CCOCC1,18%
Cc1ccccc1C(=O)Nc1nc2c(s1)CC(C(C)(C)C)CC2 (stereo not given),5.6µM*
NCc1ccc(-c2cccc(Cl)c2)cc1,10µM*
COc1ccc(-c2ccc3nc(-c4cccc(F)c4)oc3c2)c(OC)c1OC,i
COC[C@H]1C[C@@H](NC(C)=O)[C@H](O)[C@@H]1O,23%[76.6 µM]
O=C(c1ccc2c(c1)OCO2)N1CCCC(n2cc(-c3nc(-c4ccccc4)no3)nn2)C1 (stereo not given),i
Fc1ccc(CNC[C@H]2Cn3c(-c4ccc(F)cc4)cnc3CO2)cc1,-15%[44.1 µM]
Cc1noc([C@@H]2CC(F)(F)CN2C(=O)c2cc(C)[nH]n2)n1,27%
CCOC(=O)N1CCC(NC(=O)c2cnn(-c3ccc(F)cc3F)c2C2CCN(C(=O)OC(C)(C)C)CC2)CC1,3.5µM*
COc1ccc(CN2C(=O)CO[C@H](c3ccc(NC(=O)c4ccccc4C)cc3)[C@H]2CO)cc1,-11%
CCCc1ccc(C(=O)N2CCC3(CCCN(C)C3=O)C2)cc1 (stereo not given),-4%
CC(=O)N1CCN(C(=O)C[C@@H]2c3nc(-c4ccsc4)sc3C[C@@H]3[C@](C)(CO)[C@H](O)CC[C@]32C)CC1,-49%
CNC(=O)c1noc([C@@H]2CC(F)(F)CN2C(=O)CC2=CCCCC2)n1,14%
COCCN1CC(C(=O)NCCOc2ccccc2)CCC1=O (stereo not given),-7%
CCc1ccc(NCc2cccn2-c2nnc(N3CCCCCC3)s2)cc1,-16%
